Screening data: PubChem, National Center for Advancing Translational Sciences (NCATS)
Only some compounds are listed: those with a hit (about 8% of all), similar ones and a draw of the others.
HT1080-NT tox: qHTS for induction of synthetic lethality in tumor cells producing 2HG: qHTS for the HT-1080-NT fibrosarcoma cell line | HT-1080-NT fibrosarcoma viability, CellTiter-Glo ATP luminescence, 48 h | Potency, µM (series often up to 46.1 µM), for the others: top-dose activity, negative = less viability, actives largely listed as cytotoxic | 1.6% of 360,000 active | AID 686970, 2013;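 further: NT is the 2HG producing partner of a matched IDH1 knockdown line; 0% = DMSO-treated cells and -100% = media-only wells without cells; nearly all actives have a fitted effect of over 55% in size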
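HT-1080-NT; 750 cells/well; 5% FBS RPMI; 48 h compound, 37 degrees C; CellTiter-Glo luminescence; curve fitting and curve-class assignment.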
KB-V1 cytotox: qHTS assay for MDR1-selective chemotherapeutics: Primary screen using the drug-selected MDR subline cells KB-V1 | Potency, µM (series often up to 46.1 µM), actives largely listed as cytotoxic | KB-V1 MDR cells viability, CellTiter-Glo, 72 h | 3.4% of 400,000 active; further: on the % scale 0 is the no-effect control and ±100 the full control effect; nearly all actives have a fitted effect of over 60% in size
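KB-V1 cells (P-gp-expressing MDR subline of KB-3-1) in phenol-red-free DMEM with 10% FBS were exposed to library compounds over a concentration series for 72 h at 37 degrees C. Viability read by CellTiter-Glo luminescence; concentration-effect curves fitted after normalization.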
MCF10A rerep: A quantitative high throughput screen for small molecules that induce DNA re-replication in MCF 10a normal breast cells; MCF 10A DNA re-replication, Hoechst nuclear intensity, 48 h; Potency, µM (highest dose often 46.1 µM), inactives show at the highest dose activity, positive = re-replication, actives largely listed as activators; 2.9% of 350,000 active; AID 624296, 2012; further: % of control where 0% means no effect; nearly all actives have a fitted effect of over 50% in size
KB-3-1 tox: qHTS assay for MDR1-selective chemotherapeutics: Primary screen using the parental adenocarcinoma cell KB-3-1; AID 1347075, 2019; KB-3-1 viability, CellTiter-Glo ATP luminescence, 72 h; 1.4% of 400,000 active; Potency, µM (highest dose often 46.1 µM), most hits filed as cytotoxic; further: on the % scale 0 is the no-effect control and ±100 the full control effect; nearly all actives have a fitted effect of over 60% in size
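Multi-concentration cytotoxicity screen in KB-3-1 cells grown in DMEM lacking phenol red with 10% FBS. After 72 h at 37 °C with compound, ATP-dependent luminescence was recorded.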
HT1080 IDH1KD tx: qHTS for induction of synthetic lethality in tumor cells producing 2HG: qHTS for the HT-1080-IDH1KD cell line; HT-1080 IDH1 knockdown viability, ATP luminescence, 48 h; Potency, µM (titrated, usually from 46.1 µM), for inactives: at the top dose activity, negative = toxicity, hits mostly cytotoxic; 2% of 360,000 active; AID 686971, 2013;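 further: 0% = DMSO wells and -100% = cell-free medium wells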
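Luminescent ATP read-out (CellTiter-Glo, 10 min at room temperature) after 48 h compound exposure at 37 °C gave viability of IDH1-knockdown HT-1080 cells. Activity was normalised to DMSO and cell-free wells, then fitted as concentration-response curves.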
SW480 rereplic: A quantitative high throughput screen for small molecules that induce DNA re-replication in SW480 colon adenocarcinoma cells; SW480 DNA re-replication, Hoechst DNA content imaging, 48 h; Potency, µM (series often up to 46.1 µM), inactives show at the top dose re-replication activation, most hits filed as activators; 1.8% of 340,000 active; AID 624297, 2012; further: % of control where 0% means no effect; nearly all actives have a fitted effect of over 55% in size
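DNA re-replication was detected as more nuclei of elevated Hoechst intensity after 48 hr exposure to compound (23 nL pinned per well of 250 cells).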
Numbers without * were called inactive; i = inactive; ? = inconclusive; nt = no result shown; [ ] = remark or other dose. The call rests on the fitted dose curve; in most records, active means well fitted curve in the direction sought with a large enough effect; inconclusive means small, poorly fitted or top-dose-only effect, or another doubt; inactive means no such curve, though single readings can be large; an effect the other way counts as inactive or inconclusive. Potency means the concentration at half of the fitted maximal effect.

SMILES	HT1080-NT tox	KB-V1 cytotox	MCF10A rerep	KB-3-1 tox	HT1080 IDH1KD tx	SW480 rereplic
Brc1ccc2nc(-c3ccco3)c(Cc3ccccc3)n2c1	?	i	nt	i	?	nt
O=S(=O)(c1ccc(OCC(O)CNC23CC4CC(CC(C4)C2)C3)c(Cl)c1)N1CCOCC1 (stereo not given)	21µM*	?	?	?	13µM*	16µM*
O=C(Nc1cc(Cl)cc(Cl)c1)N1CCCN(Cc2ccccc2)CC1	21µM*	?	-2%	i	?	3%[9.22 µM]
CCn1c(C(=O)Nc2c(C)cccc2C)cc2sc(Cl)cc21	nt	i	nt	i	nt	nt
CS(=O)(=O)N1CCc2cc(C(=O)N3CCCC3)ccc21	1%	i	-1%	i	7%	-4%
COc1ccc(C2CC(c3cccs3)=NN2C(=O)CSc2nc3ccccc3s2)cc1 (stereo not given)	0%	i	33%	i	1%	16%
CCN(CC)c1ccc(C(=C2C=CC(=[N+](CC)CC)C=C2)c2ccc(N(CC)CC)cc2)cc1	7.3µM*	?	?	?	5.2µM*	21µM*
Nc1c(C(=O)NCCN2CCOCC2)c2nc3ccccc3nc2n1-c1cccc(F)c1	-23%	i	18µM*	?	-23%	16µM*
CC(C)Oc1ccc(C(=O)Nc2ccc(Cl)c(S(=O)(=O)Nc3ccc(Cl)cc3)c2)cc1	?	5.8µM*	?	?	-28%	?
CCn1nc(NC(=O)Cc2ccc(OC)cc2)c2cc3cccc(C)c3nc21	-3%	i	4.1µM*	i	12%	?
COc1ccc(N2CCC(CNC(=S)Nc3cc(C)cc(C)c3)C2)cc1 (stereo not given)	?	i	?	i	?	?
CC(C)CCn1cnc2c(sc3nc4c(cc32)CSC(C)(C)C4)c1=O	9%	?	?	i	3%	-6%
CCCOc1ccc(Br)cc1CSC(=N)N	-28%	i	7%	8.2µM*	?	-13%
COc1cc(OC)c2c(-c3cccc(-c4ccc(O)cc4)c3)cc(=O)oc2c1	?	?	?	16µM*	?	?
Cc1ccc(SCCC(=O)N2CCN(S(=O)(=O)c3ccccc3)CC2)cc1	-1%	nt	?	nt	-14%	10%
COCCCNC(=S)N1CCN(c2nc(-c3ccc(F)cc3)cs2)CC1	?	i	-2%	?	-17%	?
CCOC(=O)c1c(S(=O)(=O)N2CCC(C(=O)NCc3cccc(C)c3)CC2)c(C)n(C)c1C	nt	i	nt	i	nt	nt
NC(=O)c1cnn2c(C(F)(F)F)cc(-c3ccc(F)cc3)nc12	-10%	13µM*	11%	i	0%	-6%
CCCCC(=O)NC(c1ccc(Cl)cc1Cl)c1ccc2cccnc2c1O (stereo not given)	?	?	?	3.3µM*	?	1.2µM*
Cc1cc(C(=O)N2CCN(C/C=C/c3ccccc3)CC2)cs1	-3%	16µM*	5%	i	-6%	-5%
Cc1ccc(CC(=O)Nc2ccc3c(c2)N(C)C(=O)c2ccccc2S3)cc1	nt	18µM*	nt	i	nt	nt
O=C(C[C@@H]1C/C=C\C[C@@H](Cc2ccc(F)cc2)C(=O)OC[C@H]2CCCN2C1=O)NCCO	0%	i	-3%	i	9%	-5%
OCc1cc([C@@H](O)CNCCCCCCOCCCCc2ccccc2)ccc1O	nt	i	nt	i	nt	nt
CN1CCN(C(=O)Nc2cccc(Cl)c2)c2cccnc21	nt	i	nt	i	nt	nt
O=C(Nc1ccc(S(=O)(=O)Nc2ccccn2)cc1)c1ccc(Cl)cc1Cl	-28%	i	3%	i	-4%	-27%
SMILES	HT1080-NT tox	KB-V1 cytotox	MCF10A rerep	KB-3-1 tox	HT1080 IDH1KD tx	SW480 rereplic
C[C@@]12C(=O)N(CCc3c[nH]c4ccccc34)CC(=O)N1[C@H]1c3ccccc3OC[C@@H]1[C@@H]2c1ccccc1	0%	i	6%	?	-7%	4%
Cc1cc(C)nc(/N=C2\NC(=O)CC(C(=O)O)N2c2ccc(Cl)cc2)n1 (stereo not given)	14%	i	0%	i	5%	3%
CCOC(=O)C1CCN(C(=O)c2ccc3c(c2)N=C(CC)c2cc(C)ccc2S3)CC1	nt	i	nt	i	nt	nt
Cc1cccc(OCCNc2cc(N3CCN(CCO)CC3)ccc2[N+](=O)[O-])c1	-4%	18µM*	3%	i	-9%	?
CC(C)C1C(=O)N(Cc2cn(CCC3OCCO3)nn2)CCS(=O)(=O)N1Cc1ccc(-c2ccc(Cl)c(Cl)c2)cc1 (stereo not given)	?	i	nt	?	18µM*	nt
O=C1CCCc2nc(N3CCN(Cc4ccccc4)CC3)ncc21	-17%	21µM*	11%	i	0%	-2%
COc1cccc(OCCCCn2c(-c3ccc(Cl)cc3)nc3ccccc3c2=O)c1	nt	i	nt	?	nt	nt
C=CCn1c(=O)c2ccccc2n2c(SCc3nnc(-c4ccccc4Br)o3)nnc12	-5%	i	23µM*	i	-2%[9.24 µM]	15%
Cc1ccc(-n2nc(C)c3c(C)cc(=O)n(CC(=O)Nc4cc(Cl)ccc4C)c32)cc1	nt	i	nt	i	nt	nt
Cc1c(N(C(=O)CNC(=O)c2ccccc2)C2(C(=O)NC3CCCCC3)CCCCC2)c(=O)n(-c2ccccc2)n1C	?	i	-4%	i	29%	-8%
CCSc1nnc2c(n1)OC(c1cc(OC)c(OC)c(OC)c1)Nc1ccccc1-2 (stereo not given)	nt	i	nt	i	nt	nt
Cn1cc(/C=C/C(=O)c2ccccc2)c2ccccc21	-9%	?	?	i	-19%	?
COC(=O)c1ccc(N2CCCCC2)c(NS(=O)(=O)c2ccc(C)cc2)c1	-9%	?	-4%	i	2%	-1%
CCn1nc(NC(=O)c2ccccn2)c2cc3cc(C)ccc3nc21	-1%	i	24%	i	-2%	?
CC(=O)N(c1ccc2ccccc2c1)C1SC(=O)N(c2cccc(C)c2)C1=O (stereo not given)	24%	nt	nt	nt	0%	nt
COc1ccccc1OCCn1c(C(C)Oc2ccccc2)nc2ccccc21 (stereo not given)	nt	i	nt	i	nt	nt
Cc1ccccc1OCCCSc1nc2ccccc2[nH]1	-19%	12µM*	?	?	-24%	4%
O=C(N/N=C/c1cc(Cl)c(O)c(Cl)c1)c1cc2c(ccc3ccccc32)o1	-3%	i	?	i	?	15µM*
